Data taken from PubChem BioAssay (NCI).
Compounds without any hit were thinned out: in the full panel of roughly 83,000, 20% have a hit.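 Compound tested at a single concentration for 48 hours in 96-well plates; a percent growth value below 10 was scored as active.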 Unmarked numbers belong to inactive results. Active and inactive are the calls of the source.

Each molecule was assayed on OVCAR-8 ovarian (assay: NCI-60 one-dose screen, 48 h (100 = growth as untreated, 0 = no growth, -100 = all killed)). Conditions: 10 µM unless noted.
Procedure: Growth inhibition of the OVCAR-8 human tumor cell line is measured as a screen for anti-cancer activity. Cells are grown in 96 well plates and exposed to the test compound for 48 hours. Compounds are tested at a single concentration, which is 10^-5 M for most compounds. The reported endpoint is percent growth (GI% or GIPRCNT), where numbers from 0 - 100% represent growth inhibition, and numbers from -100% - 0 represent cell death. For example, a value of 40 represents 60% growth inhibition. A value of 0 means no net growth occurred over the course of the experiment. A value of -40 indicates 40% of cells at the beginning of the experiment died by the end of the experiment. A value of -100 means all cells are dead at the end of the experiment.
NCI-60 Human Tumor Cell Lines Screen was performed using the standard one-dose NCI protocol, which is described in more detail at https://dtp.cancer.gov/discovery_development/nci-60/default.htm.
Compounds with GIPRCNT values below 10 were considered active. Activity score was based on GIPRCNT using the following formula: […]
Score is 0 for GIPRCNT values of 100 or above, 50 for GIPRCNT values of 0, and 100 for GIPRCNT values of -100.
With CC(C)(C)NCC(O)COc1c(Br)c(Br)c(Br)c2c1OC(C)(C)C2 (stereo not given) the growth was -54.8% (active). Work on COc1ccccc1NC(=O)COc1ccc(/C=C2/Oc3cc4occc4c(OC)c3C2=O)cc1OC yielded a growth of 85.4%. Molecule CC1(C)N=C(N)N=C(N)N1c1ccc(OCC(=O)Nc2ccccc2)c(Cl)c1 has a growth of 21.9%. Nc1nccc(=S)[nH]1 was tested, and the growth was 104%. Work on CCOC(=O)c1noc2c1CCc1cn(Cc3cc(OC)cc(OC)c3)cc1-2 yielded a growth of 107%. CC(CN(C)C)CN1c2ccccc2CCc2ccccc21 (stereo not given) was tested, and the growth was 106%. In the case of O=C(Nc1ccc(-n2ccc3c(NC(=O)c4ccccc4)nccc32)cc1)c1ccc(Cl)c(C(F)(F)F)c1, the growth is reported as 23%. Molecule COc1ccc(-c2cc(-c3nnc(SC/C(=N\O)c4ccccc4)n3-c3ccccc3)c3ccccc3n2)cc1 has a growth of 98.7%. Work on CCCN1C(=O)CSC1=Nc1ccc2cc3ccc(N=C4SCC(=O)N4CCC)cc3nc2c1 yielded a growth of 37.2%. Molecule O=C1c2ccccc2C(=O)c2c(NCCN=Cc3c(O)ccc4ccccc34)cccc21 has a growth of 69.9%. COC(OC)C1(c2ccccc2)NC(=O)NC1=O (stereo not given) showed a growth of 103%. Molecule Cc1cc(C)c(O)c(C(=O)CC(Br)C(=O)O)c1 (stereo not given) has a growth of 105%. In the case of c1cncc(-c2nc3ccccc3[nH]2)c1, the growth is reported as 98.4%. Work on O=C1c2ccccc2OC=C(c2ccccc2)N1CCCCN1CCCCC1 yielded a growth of 51.7%. O=C(Nc1ccc(-n2cc(-c3ccncc3)c(-c3ccc(O)c(Cl)c3)n2)cc1)Nc1ccc(Cl)c(C(F)(F)F)c1 showed a growth of 15.2%. Work on Cc1ccc2c(c1)Nc1ccc(C)cc1C2(C)C yielded a growth of 103%. For COC1=C(OC)C(=O)C=CC1=O, the growth was 110%. Work on Cc1ccc2c(C3C(C#N)=C(N)Oc4cc5ccccc5cc43)cc(=O)oc2c1 (stereo not given) yielded a growth of 24.5%. Molecule CCOc1ccccc1C(=O)N1CCN(c2cc(Cl)cc(Cl)c2)CC1 has a growth of 11.2%. In the case of Cc1ccc[n+](CC(=O)c2cccc3ccccc23)c1, the growth is reported as 114%. For O=C(Cn1c2ccccc2c2ccncc21)N/N=C/c1c[nH]c2ccccc12, the growth was 40.9%. For C=C1C(=O)O[C@H]2[C@H]1CC/C(COC(=O)c1cc(OC)c(OC)c(OC)c1)=C\CC[C@@]1(C)O[C@@H]21, the growth was -45.7% (active). OCc1cnccc1NC12CC3CC(CC(C3)C1)C2 showed a growth of 93.8%. With CN(C)c1ncc(C#Cc2c(F)cccc2F)c2ccccc12 the growth was 93.7%. O=C(/C=C/c1ccco1)c1cccc(Nc2nc(Nc3ccccc3)nc(Nc3ccccc3)n2)c1 was tested, and the growth was 49.5%. Work on OCc1cn(-c2ccc(Cl)cc2)nc1-c1ccc(O)cc1 yielded a growth of 106%. Molecule O=[N+]([O-])c1cccc2cc(S(=O)(=O)O)ccc12 has a growth of 98.9%. COc1ccccc1S(=O)(=O)Nc1ccc2c3c(cc(-c4cnn(C5CC5)c4)nc13)C(=O)N2C was tested, and the growth was 70.1%. CN(C)c1ccc(/C=N/N=C(N)N)cc1 showed a growth of 91.1%. For CC(C)(C)C(=O)/C=c1/[nH]c(=O)/c(=C/c2ccccc2O)s1, the growth was 66.9%. With CCCCCCCCCCCCCCCCCCNCc1ccc(Cl)cc1 the growth was -62.7% (active). In the case of COc1ccc2c(c1)O/C(=C/c1ccc(OCC(=O)Nc3ccc(S(N)(=O)=O)cc3)cc1)C2=O, the growth is reported as 98.6%. Molecule Cc1ccccc1C[P+](c1ccccc1)(c1ccccc1)c1ccccc1 has a growth of 18.7%. COc1ccc(-n2c(-c3ccc(NC(=O)CCCl)cc3)nnc2-c2cc(OC)c(OC)c(OC)c2)cc1 gave a growth of 49.2%. O=C(O)c1ccc(-c2nn(-c3ccc(C(=O)O)cc3)cc2/C=N/Nc2c(F)c(F)cc(F)c2F)cc1 showed a growth of 108%. Work on O=C(O)c1cccc2oc(-c3ccccc3O)nc12 yielded a growth of 31.9%. Work on c1ccc([Se]CCCN2CCN(CCC[Se]c3ccccc3)CC2)cc1 yielded a growth of 119%. Work on CCOc1cccc(Nc2nc(N)nc3[nH]c4ccc(O)cc4c23)c1 yielded a growth of 77.6%. O=C(Nc1cccc(-n2ccc3c(NC(=O)c4ccccc4)nccc32)c1)Nc1cc(C(F)(F)F)cc(C(F)(F)F)c1 was tested, and the growth was -32.1% (active). Molecule COc1cc(C(=O)N2CCN(C(=O)c3cc(OC)c(OCc4ccccc4)cc3N)CC2)c(N)cc1OCc1ccccc1 has a growth of 106%.
